Results as given in PubChem BioAssay (NCATS).
Results filed as inconclusive are left out. Values without a mark were called inactive. Active and inactive are the calls of the source. Calls follow the shape of the dose curve; as a rule, active = well fitted cell-killing curve with a large enough effect; inconclusive = small, poorly fitted or top-dose-only effect; inactive = flat fitted curve, though single readings scatter.

assay: qHTS of pediatric cancer cell lines to identify multiple opportunities for drug repurposing: Primary screen for Rh18 cells (AID 1347102); details: Rh18 rhabdomyosarcoma viability, CellTiter-Glo luminescence, 48 h; series mostly up to 46 µM; activity change, negative = cytotoxic: at the top concentration; also: nearly all actives have a fitted effect of over 65% in size
Text: Drug repurposing or repositioning has been offered as a strategy for drug development in oncology programs. This approach has special potential for childhood cancers and other rare or orphan diseases, where the expected return on new drug development has been a disincentive to pharmaceuticals.
In this project we exploit the poly-pharmacology of drugs to discover new indications via phenotypic screening of a panel of 19 well-characterized cell lines derived from solid tumors seen in children and adolescents. The goal is to identify approved drugs with previously unrecognized anticancer properties that has the potential to reveal new mechanisms and biological processes involved in carcinogenesis or drug resistance. We employed a titration-based paradigm (quantitative high-throughput screening or qHTS), where all compounds were tested at multiple concentrations for their effect on cell viability. Concentration-response curves (CRCs) were derived directly from the primary screen, and both potency and efficacy values were used to identify compounds with robust bioactivity profiles. We screened the NIH Chemical Genomics Center (NCGC) Pharmaceutical Collection (NPC) and Mechanism Interrogation Plate (MIPE) small molecule collections of approved and investigational compounds against these cell lines; and measured metabolically active cells after 48 hours of compound treatment as a proxy for cell viability.
Assay Submitter: Nathalia J. Martinez, National Center for Advancing Translational Sciences, National Institutes of Health, Rockville, MD, USA; email: natalia.martinez@nih.gov
[1] Shen, M et al. Quantitative high-throughput phenotypic screening of pediatric cancer cell lines identifies multiple opportunities for drug repurposing. Oncotarget 2017 Dec 19;9(4):4758-4772. PMID 29435139.
The cells were obtained from University of North Carolina (UNC), Pediatric Preclinical Testing Program (PPT), and Coriell Institute (CI).
qHTS cell viability assay:
Cells were assayed in growth media at a density of 500-1,000 cells/well. Five microliters of cells were dispensed into 1,536-well, white, solid-bottom, TC-treated plates (Greiner Bio One) using a multidrop dispenser and incubated at 37 degrees C, 5% CO2, under a humidified atmosphere for 5 hours. Twenty-three nanoliters of compounds and controls (neutral control DMSO or positive control bortezomib at final concentration of 2.3 µM) were subsequently transferred by Kalypsys pintool. For primary screens, the MIPE collection was tested at 11-point dilutions (final concentrations range from 0.78 nM to 46 µM) and the NPC collection at 8-point dilutions (final concentrations range from 0.59 nM to 46 µM). Compounds tested in follow-up screens were assayed at 11-point dilutions. Cells were incubated for 48 hours, followed by addition of 3 µL of CellTiter-Glo (Promega). After a 15 min incubation at room temperature, samples were analyzed for luminescence intensity using a ViewLux High-throughput CCD imager equipped with clear filters.
% is scaled to controls: 0 for no effect and ±100 for the full control effect; potency is read from the fitted curve at half-maximal effect.

Row | Structure (SMILES) | activity change, negative = cytotoxic | Potency
1 | Nc1ccn([C@@H]2O[C@H](CO)[C@H](O)C2(F)F)c(=O)n1 | -10.5% | 
2 | CC(C)c1ccccc1Cc1cc(C(=O)Nc2ccc(S(=O)(=O)c3ccccc3C(C)(C)C)cc2)c(O)c(O)c1O |  | 18.7 µM (active)
3 | O=C(C=Cc1cccc(S(=O)(=O)Nc2ccccc2)c1)NO |  | 1.91 µM (active)
4 | O=C(O)CO.[NH2-].[NH2-].[Pt+2] | 23.4% | 
5 | CN(C)c1nc(Cc2ccc(NC(=O)c3ccc4ccccc4c3)cc2)nc(Cl)c1CC(=O)O | 6.61% | 
6 | CCCn1c(=O)c2[nH]c(-c3cnn(Cc4cccc(C(F)(F)F)c4)c3)nc2n(CC)c1=O | -10.2% | 
7 | CC1(C)O[C@@H]2C[C@@H]3[C@H]4C[C@@H](F)C5=CC(=O)C=C[C@]5(C)[C@@]4(F)[C@@H](O)C[C@]3(C)[C@]2(C(=O)CO)O1 | 6.3% | 
8 | COC(=O)C1=C(C)NC(C)=C(C(=O)OCCN2CCN(C(c3ccccc3)c3ccccc3)CC2)C1c1cccc([N+](=O)[O-])c1 (stereo not given) |  | 16.8 µM (active)
9 | CN1c2cc(O)c(N=NC(N)=O)cc2CC1S(=O)(=O)O (stereo not given) | 11% | 
10 | O=C(O)[C@H](Cc1c[nH]c2ccccc12)N1C(=O)c2ccccc2C1=O | -2.87% [at 92.7 µM] | 
11 | Nc1ccccc1NC(=O)c1ccc(CNc2nccc(-c3cccnc3)n2)cc1 |  | 2.09 µM (active)
12 | COc1ccc(-c2cc3c(C)nc(N)nc3n(C3CCC(OCCO)CC3)c2=O)cn1 (stereo not given) |  | 0.0935 µM (active)
13 | C=C1C(=CC=C2CCC[C@]3(C)[C@@H]([C@H](C)C=C[C@H](C)C(C)C)CC[C@@H]23)C[C@@H](O)C[C@@H]1O |  | 0.743 µM (active)
14 | COC(=O)[C@]12CCC(C)(C)C[C@@H]1[C@@H]1C(=O)C=C3[C@@]4(C)C=C(C#N)C(=O)C(C)(C)[C@@H]4CC[C@@]3(C)[C@]1(C)CC2 |  | 0.935 µM (active)
15 | O=C(NCCCNc1nc(Nc2cccc(NC(=O)N3CCCC3)c2)ncc1I)c1cccs1 |  | 14.8 µM (active)
16 | COc1cc(C(=O)N2CCC(N3CCN(C)CC3)CC2)ccc1Nc1ncc2c(n1)N(C)c1ccccc1C(=O)N2C |  | 11.8 µM (active)
17 | COc1cc2c(cc1-c1c(C)noc1C)ncc1[nH]c(=O)n([C@H](C)c3ccccn3)c12 |  | 5.9 µM (active)
18 | C[C@]12CC[C@H](O)CC1=CCC1C2CC[C@]2(C)C(n3cnc4ccccc43)=CCC12 (stereo not given in full) | 8.28% | 
19 | O=C(O)Cn1nnc(-c2cc(N3CCC(Oc4cc(F)ccc4Br)CC3)no2)n1 | 13.2% | 
20 | COc1cccc2nc(-c3cccs3)nc(NN3C(=O)C=C(C)C3=O)c12 |  | 5.26 µM (active)

Row | Structure (SMILES) | activity change, negative = cytotoxic | Potency
21 | c1ccc2c(CCNc3ccc(Nc4ccncc4)cc3)c[nH]c2c1 |  | 18.7 µM (active)
22 | C1=CCOCc2cc(ccc2OCCN2CCCC2)Nc2nccc(n2)-c2cccc(c2)OCC1 |  | 7.43 µM (active)
23 | CC(=O)SC[C@@H](C)C(=O)N1CCC[C@H]1C(=O)N[C@@H](Cc1ccccc1)C(=O)O | 13.6% | 
24 | Cc1[nH]nc2ccc(-c3cncc(OC[C@@H](N)Cc4ccccc4)c3)cc12 |  | 3.32 µM (active)
25 | Cc1cnc(Nc2ccc(F)cc2Cl)nc1-c1c[nH]c(C(=O)N[C@H](CO)c2cccc(Cl)c2)c1 |  | 16.6 µM (active)
26 | O=C(c1ccc(Nc2nccc(-c3cc4ccccc4s3)n2)cc1)N1CCC(N2CCCC2)CC1 |  | 14.8 µM (active)
27 | CC(C)c1ccc(Cn2ccc3c4c(N)nc(NC5CC5)nc4ccc32)cc1 |  | 18.7 µM (active)
28 | Cc1cc(Nc2ncnc3ccc(-c4ccc(CNCCS(C)(=O)=O)o4)cc23)ccc1Oc1ccn2ncnc2c1 |  | 20.9 µM (active)
29 | Cc1cc(Nc2nc(N[C@@H](C)c3ccc(F)cc3)c(C#N)cc2F)n[nH]1 |  | 5.9 µM (active)
30 | CC(O)C1C(=O)N2C(C(=O)O)=C(SC3CNC(C(=O)N(C)C)C3)C(C)C12 (stereo not given) | 17.4% | 
31 | NC(=O)Nc1cc(-c2cccc(F)c2)sc1C(=O)N[C@H]1CCCNC1 |  | 13.2 µM (active)
32 | COc1ccc(CC2SC(=O)NC2=O)cc1C(=O)NCc1ccc(C(F)(F)F)cc1 (stereo not given) | -17.9% | 
33 | CS(=O)(=O)c1ccc(-c2cnc(N)c(C(=O)Nc3ccccc3)n2)cc1 | 14.3% | 
34 | C1Cc2[nH]nc(-c3nn[nH]n3)c2C1 | -0.393% | 
35 | COc1c(N2C[C@@H]3CCCN[C@H]3C2)c(F)cc2c(=O)c(C(=O)O)cn(C3CC3)c12 | 6.12% | 
36 | Cn1cncc1[C@@](N)(c1ccc(Cl)cc1)c1ccc2c(c1)c(-c1cccc(Cl)c1)cc(=O)n2C |  | 16.6 µM (active)
37 | Cc1nc2cnc3ccc(C#Cc4cccnc4)cc3c2n1-c1ccc(C(C)(C)C#N)cc1 |  | 1.18 µM (active)
38 | Cc1ccc(C(N)=O)cc1Nc1nccc(-c2cn(C(C)C)c3cnccc23)n1 | -9.68% | 
39 | CC(=O)c1c(C)c2cnc(Nc3ccc(N4CCNCC4)cn3)nc2n(C2CCCC2)c1=O |  | 23.5 µM (active)
40 | O=C(NCCS(=O)(=O)c1ccc(C(F)(F)F)cn1)c1ccc(Cl)cc1 | 19.5% | 
